This is an account of results in PubChem BioAssay (EPA / NIEHS).

Read-out in assay [1]: Nuclear factor erythroid 2-related factor 2 (Homo sapiens) (UniProt Q16236)
In words: LTEA_HepaRG_NFE2L2: Life Technologies and Expression Analysis (LTEA) Assay for Nuclear factor erythroid 2-related factor 2 (NFE2L2) Transcription Factor using HepaRG (AID 2283527).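 For outcome: TaqMan qRT-PCR transcript level normalised to ACTB GAPDH and POLR2A housekeeping genes.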 As to conditions: mRNA level, 48 h; actives raise or lower the signal. In outline:
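Differentiated human HepaRG cells in serum-free induction medium were exposed for 48 h to eight concentrations (top 100 uM, half-log dilutions, 0.5% DMSO), in duplicate. NFE2L2 mRNA was quantified by TaqMan qRT-PCR, normalized to ACTB, GAPDH and POLR2A, with bidirectional fitting versus DMSO.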

Read-out in assay [2]: succinate dehydrogenase complex iron sulfur subunit B (SDHB), SDHB (gene 6390)
In words: LTEA_HepaRG_SDHB: Life Technologies and Expression Analysis (LTEA) Assay for succinate dehydrogenase complex iron sulfur subunit B (SDHB) using HepaRG (AID 2283528). As to conditions: mRNA level, 48 h; actives raise or lower the signal. In outline: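 HepaRG cells (~100,000/well, plated 48 h) exposed in duplicate for 48 h in serum-free induction medium to 8-point half-log series from 100 uM in 0.5% DMSO; mRNA by qRT-PCR normalised to ACTB, GAPDH, POLR2A; bidirectional fit versus DMSO.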

Read-out in assay [3]: Signal transducer and activator of transcription 3 (Homo sapiens) (UniProt P40763)
The experiment in a line: LTEA_HepaRG_STAT3: Life Technologies and Expression Analysis (LTEA) Assay for Signal transducer and activator of transcription (STAT3) using HepaRG (AID 2283529). As to conditions: mRNA level, 48 h; actives raise or lower the signal. Summed up: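 Differentiated human HepaRG cells in serum-free induction medium were exposed in duplicate for 48 h to eight half-log concentrations up to 100 uM in 0.5% DMSO. STAT3 mRNA was quantified by TaqMan qRT-PCR, normalized to ACTB, GAPDH and POLR2A, and fitted bidirectionally against DMSO.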

Read-out in assay [4]: solute carrier (SLCO1B1), SLCO1B1 (gene 10599)
The experiment in a line: LTEA_HepaRG_SLCO1B1: Life Technologies and Expression Analysis (LTEA) Assay for solute carrier (SLCO1B1) using HepaRG (AID 2283530). As to conditions: mRNA level, 48 h; actives raise or lower the signal. In outline: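 Gain or loss of SLCO1B1 mRNA is fitted against the 0.5% DMSO vehicle in human HepaRG liver cells treated 48 h at up to 100 uM in half-log steps. Expression comes from qRT-PCR normalized to endogenous controls.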

Read-out in assay [5]: Transforming Growth Factor (TGFA), TGFA (gene 7039)
In words: LTEA_HepaRG_TGFA: Life Technologies and Expression Analysis (LTEA) Assay for Transforming Growth Factor (TGFA) using HepaRG (AID 2283532). As to conditions: mRNA level, 48 h; actives raise or lower the signal. Summed up:
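Differentiated human HepaRG cells, plated 48 h then switched to serum-free induction medium, were exposed in duplicate for 48 h to 8-point half-log series from 100 uM in 0.5% DMSO. TGFA mRNA measured by qRT-PCR, normalized to ACTB/GAPDH/POLR2A, bidirectional fit versus DMSO.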

Read-out in assay [6]: Transforming Growth Factor (TGFB1), TGFB1 (gene 7040)
The experiment in a line: LTEA_HepaRG_TGFB1: Life Technologies and Expression Analysis (LTEA) Assay for Transforming Growth Factor (TGFB1) Transporter using HepaRG (AID 2283533). As to conditions: mRNA level, 48 h; actives raise or lower the signal. Summed up:
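Expression change of TGFB1 in human HepaRG cells is measured after a 48 h chemical exposure, up to 100 uM in 0.5% DMSO vehicle. Curves are fitted in both directions relative to the DMSO baseline.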

Read-out in a further assay: TIMP1, TIMP1 (gene 7076)
The experiment in a line: LTEA_HepaRG_TIMP1: Life Technologies and Expression Analysis (LTEA) Assay for TIMP1 using HepaRG (AID 2283534). As to conditions: mRNA level, 48 h; actives raise or lower the signal. In outline:
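We dosed human liver HepaRG cultures for 48 hours with up to 100 uM test chemical and measured TIMP1 expression by qRT-PCR. Activity in either direction is fitted relative to the 0.5% DMSO vehicle.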

Read-out in assay [7]: Tumor necrosis factor receptor 1 (TNFRSF1A), TNFRSF1A (gene 7132)
In words: LTEA_HepaRG_TNFRSF1A: Life Technologies and Expression Analysis (LTEA) Assay for Tumor necrosis factor receptor 1 (TNFRSF1A) using HepaRG (AID 2283535). As to conditions: mRNA level, 48 h; actives raise or lower the signal. In outline: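 Expression of TNFRSF1A in human HepaRG liver cells was measured by qRT-PCR 48 h after chemical dosing (maximum 100 uM). Bidirectional curve fitting used 0.5% DMSO as baseline.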

Read-out in assay [8]: Thyroid Hormone Responsive (THRSP), THRSP (gene 7069)
The experiment in a line: LTEA_HepaRG_THRSP: Life Technologies and Expression Analysis (LTEA) Assay for Thyroid Hormone Responsive (THRSP) using HepaRG (AID 2283536). As to conditions: mRNA level, 48 h; actives raise or lower the signal. In outline: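 Differentiated human HepaRG cells were exposed in duplicate for 48 h in serum-free induction medium to eight concentrations (top 100 uM, half-log steps, 0.5% DMSO). Expression was quantified by TaqMan qRT-PCR, normalized to ACTB, GAPDH and POLR2A, with bidirectional fitting against DMSO.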

Read-out in assay [9]: Cellular tumor antigen p53 (Homo sapiens) (UniProt P04637)
The experiment in a line: LTEA_HepaRG_TP53: Life Technologies and Expression Analysis (LTEA) Assay for Tumor Protein P53 (TP53) using HepaRG (AID 2283537). As to conditions: mRNA level, 48 h; actives raise or lower the signal. Summed up: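 Differentiated HepaRG cells in serum-free induction medium exposed 48 h in duplicate to 8 half-log concentrations, top 100 uM, 0.5% DMSO. TP53 mRNA by TaqMan qRT-PCR (Fluidigm), normalized to ACTB, GAPDH, POLR2A; fitted bidirectionally versus DMSO.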

Read-out in assay [10]: UDP glucuronosyltransferase (UGT1A1), UGT1A1 (gene 54658)
The experiment in a line: LTEA_HepaRG_UGT1A1: Life Technologies and Expression Analysis (LTEA) Assay for UDP glucuronosyltransferase (UGT1A1) using HepaRG (AID 2283538). As to conditions: mRNA level, 48 h; actives raise or lower the signal. In outline:
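HepaRG cells, 0.5% DMSO vehicle, 48 h exposure in serum-free induction medium to 8-point half-log series topping at 100 uM, in duplicate. UGT1A1 mRNA by Fluidigm qRT-PCR, normalized to ACTB/GAPDH/POLR2A; bidirectional fit versus DMSO.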

Read-out in assay [11]: UDP glucuronosyltransferase (UGT1A6), UGT1A6 (gene 54578)
In words: LTEA_HepaRG_UGT1A6: Life Technologies and Expression Analysis (LTEA) Assay for UDP glucuronosyltransferase (UGT1A6) using HepaRG (AID 2283539). As to conditions: mRNA level, 48 h; actives raise or lower the signal. In outline:
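Endpoint is UGT1A6 transcript induction or loss in a human liver cell line, quantified by TaqMan qRT-PCR 48 h after dosing. Concentrations ran from 100 uM downward in half-log steps in 0.5% DMSO; activity was fitted in both directions versus vehicle.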

Read-out in assay [12]: X-box binding protein 1 (XBP1), XBP1 (gene 7494)
The experiment in a line: LTEA_HepaRG_XBP1: Life Technologies and Expression Analysis (LTEA) Assay for X-box binding protein 1 (XBP1) using HepaRG (AID 2283540). As to conditions: mRNA level, 48 h; actives raise or lower the signal. Summed up:
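Human HepaRG monolayers receive test chemical for 48 h across an eight-point half-log series starting at 100 uM. XBP1 mRNA gain or loss is scored against DMSO by qRT-PCR.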

Assay [13] can be described thus: LTEA_HepaRG_LDH_cytotoxicity: Cytotoxicity Assessment in the Life Technologies and Expression Analysis (LTEA) Assay (AID 2283563; active = hit-call score of the fitted dose curve at least 0.9, where 1 is the maximum;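 for AC50: LDH activity released into spent culture medium as a marker of cell death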). Summed up: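 Human HepaRG hepatic cells are treated with test chemicals for 48 h at up to 100 uM in 0.5% DMSO. Cytotoxicity is scored from medium LDH against the vehicle control.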
Assay [14] in a line: TOX21_p53_BLA_p2_viability: Viability Assessment in the Tox21 HCT-116 p53 Agonism Beta-lactamase Assay, Phase 2 (AID 2283591; active = hit-call score of the fitted dose curve at least 0.9, where 1 is the maximum;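 note: compound exposure lasted 16 h at 37 °C; actives lower the ATP signal meaning cytotoxicity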). In outline: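 HCT-116 p53-bla cells (4000/well) rested 5 h at 37C, then received compounds in DMSO (217-fold dilution) for 16 h at 37C, 5% CO2. After the CCF4 read, CellTiter-Glo was added; ATP luminescence was read after 30 min at room temperature.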

In assay [15] the target is Cellular tumor antigen p53 (Homo sapiens) (UniProt P04637). In words: TOX21_p53_BLA_p2_ratio: Tox21 HCT-116 p53 Agonism Beta-lactamase Assay, Ratio, Phase 2 (AID 2283592; active = hit-call score of the fitted dose curve at least 0.9, where 1 is the maximum). In outline: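 An inducible beta-lactamase reporter in HCT116 cells signals p53 pathway activation. After 16 h chemical exposure at 37C, cells load CCF4-AM substrate for 2 h at room temperature; activity is the cleaved/uncleaved emission ratio relative to DMSO.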
Chain of Cellular tumor antigen p53 (Homo sapiens) (P04637 whole entry, looked up): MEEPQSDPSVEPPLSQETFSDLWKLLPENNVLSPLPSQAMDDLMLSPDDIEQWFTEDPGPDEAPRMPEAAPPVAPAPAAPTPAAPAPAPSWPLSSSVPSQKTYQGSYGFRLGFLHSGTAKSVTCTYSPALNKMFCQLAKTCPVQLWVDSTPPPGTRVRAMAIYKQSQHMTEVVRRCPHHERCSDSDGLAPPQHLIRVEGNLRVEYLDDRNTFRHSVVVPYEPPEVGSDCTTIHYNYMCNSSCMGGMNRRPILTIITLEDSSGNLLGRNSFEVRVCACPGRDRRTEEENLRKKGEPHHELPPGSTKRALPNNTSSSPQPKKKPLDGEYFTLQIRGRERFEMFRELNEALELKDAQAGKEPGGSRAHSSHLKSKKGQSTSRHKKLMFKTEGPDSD

Assay [16] in a line: TOX21_p53_BLA_p3_viability: Viability Assessment in the Tox21 HCT-116 p53 Agonism Beta-lactamase Assay, Phase 3 (AID 2283593; active = hit-call score of the fitted dose curve at least 0.9, where 1 is the maximum;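 note: cells exposed to compound for 16 h before reading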). Summed up: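 HCT-116 cells (4000/well) rested 5 h at 37C, then got DMSO compounds by pin tool (217-fold dilution) for 16 h at 37C, 5% CO2. After the bla read, CellTiter-Glo was added and luminescence read at 30 min, room temperature.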
Assay [17] addresses Cellular tumor antigen p53 (Homo sapiens) (UniProt P04637). The experiment in a line: TOX21_p53_BLA_p3_ratio: Tox21 HCT-116 p53 Agonism Beta-lactamase Assay, Ratio, Phase 3 (AID 2283596; active = hit-call score of the fitted dose curve at least 0.9, where 1 is the maximum). In outline: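 HCT116 p53-bla cells (4000/well) given compound in DMSO (217-fold dilution) after 5 h, incubated 16 h at 37C. CCF4-AM substrate 2 h at room temperature; 460/530 nm emission ratio, gain fitted against DMSO.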

Read-out in assay [18]: sulfotransferase 2A1 (SULT2A1), SULT2A1 (gene 6822)
In words: LTEA_HepaRG_SULT2A1: Life Technologies and Expression Analysis (LTEA) Assay for sulfotransferase 2A1 (SULT2A1) using HepaRG (AID 2283531). As to conditions: mRNA level, 48 h; actives raise or lower the signal. In outline:
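Cells were plated and cultured 48 h, switched to serum-free induction medium, then dosed in duplicate for 48 h (8 concentrations, max 100 uM). RNA was isolated and SULT2A1 expression measured by qRT-PCR; gain or loss of signal fitted relative to DMSO.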

Records with an inconclusive call do not appear. Calls of active or inactive are those of the source. Rule for the calls, unless noted: active = hit-call score of the fitted dose curve at least 0.9, where 1 is the maximum; inactive = score below 0.9.

Chain of Signal transducer and activator of transcription 3 (Homo sapiens) (P40763 whole entry, looked up): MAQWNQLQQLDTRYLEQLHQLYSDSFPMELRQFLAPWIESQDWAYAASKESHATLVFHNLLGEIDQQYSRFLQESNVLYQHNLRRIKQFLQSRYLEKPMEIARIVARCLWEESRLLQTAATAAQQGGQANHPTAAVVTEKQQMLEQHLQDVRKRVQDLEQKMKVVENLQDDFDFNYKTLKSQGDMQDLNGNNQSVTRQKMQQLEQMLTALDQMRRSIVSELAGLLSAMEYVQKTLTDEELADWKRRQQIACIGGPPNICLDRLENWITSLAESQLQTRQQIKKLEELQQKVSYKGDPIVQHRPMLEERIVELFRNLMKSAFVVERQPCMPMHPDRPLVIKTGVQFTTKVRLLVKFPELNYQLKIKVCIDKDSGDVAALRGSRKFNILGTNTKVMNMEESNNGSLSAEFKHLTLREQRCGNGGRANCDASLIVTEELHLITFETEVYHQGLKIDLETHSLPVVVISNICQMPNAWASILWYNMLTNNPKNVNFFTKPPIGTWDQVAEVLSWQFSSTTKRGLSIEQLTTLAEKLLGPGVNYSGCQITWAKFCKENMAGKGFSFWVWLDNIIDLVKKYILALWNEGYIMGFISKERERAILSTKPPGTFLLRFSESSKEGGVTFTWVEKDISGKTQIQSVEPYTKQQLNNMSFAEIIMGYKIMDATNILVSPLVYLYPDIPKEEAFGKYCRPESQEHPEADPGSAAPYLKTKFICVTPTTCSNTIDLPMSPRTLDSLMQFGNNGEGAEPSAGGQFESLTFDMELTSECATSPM
Chain of Nuclear factor erythroid 2-related factor 2 (Homo sapiens) (Q16236 whole entry, looked up): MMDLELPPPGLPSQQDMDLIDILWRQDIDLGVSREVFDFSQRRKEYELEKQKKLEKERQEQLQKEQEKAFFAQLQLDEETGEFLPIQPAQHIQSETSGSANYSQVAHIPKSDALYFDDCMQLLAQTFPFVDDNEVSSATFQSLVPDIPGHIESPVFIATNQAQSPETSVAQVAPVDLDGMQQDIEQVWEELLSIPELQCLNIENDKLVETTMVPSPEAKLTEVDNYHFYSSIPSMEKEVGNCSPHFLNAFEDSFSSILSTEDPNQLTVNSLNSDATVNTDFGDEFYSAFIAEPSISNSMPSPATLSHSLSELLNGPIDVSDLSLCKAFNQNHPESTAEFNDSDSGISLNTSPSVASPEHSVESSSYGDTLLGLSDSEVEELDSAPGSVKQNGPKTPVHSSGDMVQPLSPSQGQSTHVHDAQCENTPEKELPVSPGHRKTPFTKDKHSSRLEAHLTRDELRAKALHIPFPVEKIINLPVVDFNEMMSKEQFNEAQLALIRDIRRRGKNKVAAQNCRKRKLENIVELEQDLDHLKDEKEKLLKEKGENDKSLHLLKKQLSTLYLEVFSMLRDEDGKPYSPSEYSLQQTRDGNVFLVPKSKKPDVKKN

Consider `S=c1[nH]c2ccccc2s1`, for which the result in [1], in assay [2], in assay [3], in assay [4], in assay [5] and in assay [6] was inactive. In addition, the outcome in the assay with TIMP1, TIMP1 (gene 7076) is “inactive”; in [7], “inactive”; in assay [8] it was “inactive”; in assay [9], “inactive”; in [10], “inactive”; in assay [11], “inactive”. Besides, the molecule was called inactive in [12], in assay [13], in assay [14], in [15], in assay [16] and in assay [17].
Turning to `CC(COCC(C)OC(=O)c1ccccc1)OC(=O)c1ccccc1` (centres undefined), the call in assay [1], in assay [2], in assay [3], in [4], in assay [18] and in assay [5] was inactive. For the same molecule, the outcome in assay [6] is “inactive”; in the assay with TIMP1, TIMP1 (gene 7076), “inactive”; in assay [7], “inactive”; in assay [8], “inactive”; in [10], “inactive”; in assay [11], “inactive”. In addition, the result in assay [12] and in assay [13] was inactive.
As to `CC(=O)O`, the molecule was classed as inactive in assay [1], in assay [2], in [3], in [4], in [18] and in [5]. For the same molecule, the outcome in assay [6] is “inactive”; with TIMP1, TIMP1 (gene 7076) it was “inactive”; in assay [7], “inactive”; in assay [8], “inactive”; in assay [10] it was “inactive”; in assay [11], “inactive”. Moreover, the call in [12] was inactive.
In general, AC50 refers to the concentration giving half of the maximal activity seen. On to `CC(=O)O[C@]1(C(C)=O)CC[C@H]2[C@@H]3C=C(Cl)C4=CC(=O)[C@@H]5C[C@@H]5[C@]4(C)[C@H]3CC[C@@]21C`, for which the AC50 in [1] was 81.2 µM (active); in assay [3] it was 50 µM (active); in assay [4], 76.8 µM (active); in [18], 50 µM (active); in [10], 72.3 µM (active); in assay [11], 73.3 µM (active). In addition, the AC50 in [13] was 53.7 µM (active). In addition, the outcome is “inactive” in [2]; “inactive” in assay [5]; “inactive” in [6]; “inactive” in the assay with TIMP1, TIMP1 (gene 7076); “inactive” in assay [7]; “inactive” in assay [8]. Further, in assay [12], the molecule was classed as inactive.
